Our source for the binding signal values is article PMC7862700, “An all-to-all approach to the identification of sequence-specific readers for epigenetic DNA modifications on cytosine”.

Test in all cases: DAPPL (digital affinity profiling via proximity ligation, sequencing); 10 mM Tris-HCl pH 7.5, 50 mM NaCl, 1 mM DTT, 4% glycerol, room temperature, 30 min; GST-TFs on glutathione beads, 16-mer random dsDNA library, 0.1% formaldehyde crosslink after washing; high values mean tight binding
Common to all, as to details: protein: recombinant; tags: N-terminal GST; dsDNA, one strand shown

One test deals with T1, FLI1 (Homo sapiens, UniProt Q01543 1-452).
T1 sequence: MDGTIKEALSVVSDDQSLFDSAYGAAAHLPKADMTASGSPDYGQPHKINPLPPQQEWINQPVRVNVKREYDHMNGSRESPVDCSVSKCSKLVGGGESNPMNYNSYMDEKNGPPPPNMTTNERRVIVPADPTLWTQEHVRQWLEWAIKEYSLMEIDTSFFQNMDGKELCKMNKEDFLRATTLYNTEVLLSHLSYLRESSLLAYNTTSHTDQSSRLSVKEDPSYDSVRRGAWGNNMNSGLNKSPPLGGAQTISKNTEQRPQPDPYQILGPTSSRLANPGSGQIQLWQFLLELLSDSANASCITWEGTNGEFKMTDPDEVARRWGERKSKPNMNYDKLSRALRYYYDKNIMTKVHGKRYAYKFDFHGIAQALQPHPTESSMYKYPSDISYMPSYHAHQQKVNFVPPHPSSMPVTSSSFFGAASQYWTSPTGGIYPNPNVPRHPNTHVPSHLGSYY
A digest of the protocol:
(§1)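 Each value of binding signal is a hexamer's read frequency for a factor divided by the same hexamer's frequency in the tag-only sample. Barcoded, bead-captured GST fusions of human transcription factors made in yeast were pooled with that sample and incubated with 200 nmole of a random double-stranded 16-mer DNA library in Tris/NaCl/DTT/glycerol buffer at room temperature for 30 min. Washing, 0.1% formaldehyde crosslinking, proximity ligation, PCR and Illumina NextSeq500 sequencing followed.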

A further test has as its target T2, ELK1 (Homo sapiens, UniProt P19419 1-428).
T2 sequence: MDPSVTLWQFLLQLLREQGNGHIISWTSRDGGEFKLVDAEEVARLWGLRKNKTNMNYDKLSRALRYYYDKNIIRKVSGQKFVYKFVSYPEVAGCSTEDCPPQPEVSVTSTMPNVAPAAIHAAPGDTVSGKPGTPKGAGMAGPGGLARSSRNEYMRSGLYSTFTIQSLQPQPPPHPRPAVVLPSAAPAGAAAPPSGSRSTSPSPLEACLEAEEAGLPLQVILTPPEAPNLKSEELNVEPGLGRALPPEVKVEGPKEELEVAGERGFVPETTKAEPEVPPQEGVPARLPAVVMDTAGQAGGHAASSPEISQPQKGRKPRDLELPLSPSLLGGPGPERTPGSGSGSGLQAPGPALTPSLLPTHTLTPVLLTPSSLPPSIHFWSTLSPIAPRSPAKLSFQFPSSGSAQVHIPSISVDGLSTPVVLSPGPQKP
A digest of the protocol: as §1

The next test deals with T3, GABPA (Homo sapiens, UniProt Q06546 1-454).
T3 sequence: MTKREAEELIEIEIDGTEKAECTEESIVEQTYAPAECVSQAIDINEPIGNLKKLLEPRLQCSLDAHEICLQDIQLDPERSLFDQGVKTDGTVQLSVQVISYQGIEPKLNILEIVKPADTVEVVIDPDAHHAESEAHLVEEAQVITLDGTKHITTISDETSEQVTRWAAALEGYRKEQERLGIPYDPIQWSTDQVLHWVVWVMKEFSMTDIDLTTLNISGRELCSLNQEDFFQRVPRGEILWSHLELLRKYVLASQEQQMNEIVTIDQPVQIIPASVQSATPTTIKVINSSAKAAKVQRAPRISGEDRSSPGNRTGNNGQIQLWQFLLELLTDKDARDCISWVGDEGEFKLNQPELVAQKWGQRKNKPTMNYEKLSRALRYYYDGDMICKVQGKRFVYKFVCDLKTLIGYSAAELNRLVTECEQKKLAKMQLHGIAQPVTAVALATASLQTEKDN
A digest of the protocol: as §1

A further test deals with T4, ERG (Homo sapiens, UniProt P11308 1-479).
T4 sequence: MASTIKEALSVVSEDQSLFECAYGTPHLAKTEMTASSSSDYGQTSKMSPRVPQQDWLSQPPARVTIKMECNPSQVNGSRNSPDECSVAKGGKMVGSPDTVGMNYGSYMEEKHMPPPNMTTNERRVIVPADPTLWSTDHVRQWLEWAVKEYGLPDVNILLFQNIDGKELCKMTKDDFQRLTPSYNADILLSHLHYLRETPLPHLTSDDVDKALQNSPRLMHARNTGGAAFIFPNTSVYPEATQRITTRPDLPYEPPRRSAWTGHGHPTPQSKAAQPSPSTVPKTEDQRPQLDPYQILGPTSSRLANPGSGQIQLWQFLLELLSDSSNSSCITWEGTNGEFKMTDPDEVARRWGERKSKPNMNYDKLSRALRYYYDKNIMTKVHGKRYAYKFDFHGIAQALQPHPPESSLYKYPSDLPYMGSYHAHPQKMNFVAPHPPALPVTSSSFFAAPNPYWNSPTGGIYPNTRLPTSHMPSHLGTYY
A digest of the protocol:
as §1

In a further test the target is ELF1 (Homo sapiens, UniProt P32519 1-619). A digest of the protocol: as §1
A further test addresses T5, EHF (Homo sapiens, UniProt Q9NZC4 1-300).
T5 sequence: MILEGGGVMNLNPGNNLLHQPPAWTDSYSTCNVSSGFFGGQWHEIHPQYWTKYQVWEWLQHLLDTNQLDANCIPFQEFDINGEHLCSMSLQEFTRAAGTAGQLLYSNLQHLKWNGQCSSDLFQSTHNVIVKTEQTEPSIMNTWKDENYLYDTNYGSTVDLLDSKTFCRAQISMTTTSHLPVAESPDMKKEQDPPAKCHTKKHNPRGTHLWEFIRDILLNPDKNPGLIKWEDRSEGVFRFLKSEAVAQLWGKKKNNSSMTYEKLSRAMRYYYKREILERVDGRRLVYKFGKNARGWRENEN
A digest of the protocol:
as §1

The target in another test is SPI1 (Homo sapiens, UniProt P17947 1-270). Summed up:
as §1

Another test concerns the target SPIB (Homo sapiens, UniProt Q01892 1-262). A digest of the protocol:
as §1

For another test, the target named is T6, ELK3 (Homo sapiens, UniProt P41970 1-407).
T6 sequence: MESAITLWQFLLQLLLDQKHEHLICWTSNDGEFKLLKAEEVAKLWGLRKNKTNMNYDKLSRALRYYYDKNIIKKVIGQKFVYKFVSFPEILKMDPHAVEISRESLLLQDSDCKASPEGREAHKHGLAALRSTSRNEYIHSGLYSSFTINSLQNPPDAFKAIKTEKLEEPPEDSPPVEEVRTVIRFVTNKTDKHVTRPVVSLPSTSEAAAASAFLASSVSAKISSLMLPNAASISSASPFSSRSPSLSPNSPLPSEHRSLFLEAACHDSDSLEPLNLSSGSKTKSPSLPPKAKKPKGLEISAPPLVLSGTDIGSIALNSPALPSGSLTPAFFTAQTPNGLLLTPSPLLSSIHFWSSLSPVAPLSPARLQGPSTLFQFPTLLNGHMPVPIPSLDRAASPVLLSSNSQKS
A digest of the protocol: as §1

The target of the next test is T7, FEV (Homo sapiens, UniProt Q99581 1-238).
T7 sequence: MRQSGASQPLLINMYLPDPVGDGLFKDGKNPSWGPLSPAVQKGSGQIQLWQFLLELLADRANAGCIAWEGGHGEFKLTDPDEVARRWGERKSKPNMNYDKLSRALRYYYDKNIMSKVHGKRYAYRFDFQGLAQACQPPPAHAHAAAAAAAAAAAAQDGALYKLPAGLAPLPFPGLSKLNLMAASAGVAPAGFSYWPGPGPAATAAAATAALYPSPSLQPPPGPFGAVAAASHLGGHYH
A digest of the protocol:
as §1

In a further test the target is ETV5 (Homo sapiens, UniProt P41161 1-510). Summed up:
as §1

A further test has as its target T8, SPIC (Homo sapiens, UniProt Q8N5J4 1-248).
T8 sequence: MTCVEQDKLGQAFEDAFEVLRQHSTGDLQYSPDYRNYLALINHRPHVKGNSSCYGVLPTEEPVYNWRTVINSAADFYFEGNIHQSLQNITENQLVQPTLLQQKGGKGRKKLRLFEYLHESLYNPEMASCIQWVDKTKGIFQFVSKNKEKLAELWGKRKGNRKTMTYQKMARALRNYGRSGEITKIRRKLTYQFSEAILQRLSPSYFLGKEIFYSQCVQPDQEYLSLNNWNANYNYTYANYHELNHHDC
A digest of the protocol:
as §1

For the next test, the target named is ELF4 (Homo sapiens, UniProt Q99607 1-663). Summed up:
as §1

The target in the next test is T9, ELK4 (Homo sapiens, UniProt P28324-2 1-405).
T9 sequence: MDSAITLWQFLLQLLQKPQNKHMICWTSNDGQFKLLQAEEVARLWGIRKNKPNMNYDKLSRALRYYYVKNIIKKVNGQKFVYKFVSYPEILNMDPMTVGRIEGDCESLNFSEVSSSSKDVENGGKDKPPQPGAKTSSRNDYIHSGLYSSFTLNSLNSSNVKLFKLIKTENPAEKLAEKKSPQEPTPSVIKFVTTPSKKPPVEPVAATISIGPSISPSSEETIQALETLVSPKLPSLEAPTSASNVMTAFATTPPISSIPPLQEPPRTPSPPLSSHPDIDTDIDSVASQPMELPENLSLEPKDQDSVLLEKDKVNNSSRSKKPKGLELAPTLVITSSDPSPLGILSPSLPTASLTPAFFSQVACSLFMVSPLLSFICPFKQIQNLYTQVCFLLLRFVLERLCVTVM
Summed up: as §1

Another test concerns the target T10, ETV2 (Homo sapiens, UniProt O00321 1-342).
T10 sequence: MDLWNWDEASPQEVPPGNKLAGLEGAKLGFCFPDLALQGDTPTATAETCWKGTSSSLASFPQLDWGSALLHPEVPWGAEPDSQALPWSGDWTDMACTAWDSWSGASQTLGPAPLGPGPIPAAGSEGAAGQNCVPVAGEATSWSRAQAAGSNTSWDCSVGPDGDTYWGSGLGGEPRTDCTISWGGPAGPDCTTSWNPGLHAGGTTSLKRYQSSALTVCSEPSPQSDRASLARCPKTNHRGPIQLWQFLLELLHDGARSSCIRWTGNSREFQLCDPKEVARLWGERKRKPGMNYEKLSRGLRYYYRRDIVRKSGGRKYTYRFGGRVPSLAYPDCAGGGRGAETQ
A digest of the protocol:
as §1

A further test has as its target T11, ELF3 (Homo sapiens, UniProt P78545 1-371).
T11 sequence: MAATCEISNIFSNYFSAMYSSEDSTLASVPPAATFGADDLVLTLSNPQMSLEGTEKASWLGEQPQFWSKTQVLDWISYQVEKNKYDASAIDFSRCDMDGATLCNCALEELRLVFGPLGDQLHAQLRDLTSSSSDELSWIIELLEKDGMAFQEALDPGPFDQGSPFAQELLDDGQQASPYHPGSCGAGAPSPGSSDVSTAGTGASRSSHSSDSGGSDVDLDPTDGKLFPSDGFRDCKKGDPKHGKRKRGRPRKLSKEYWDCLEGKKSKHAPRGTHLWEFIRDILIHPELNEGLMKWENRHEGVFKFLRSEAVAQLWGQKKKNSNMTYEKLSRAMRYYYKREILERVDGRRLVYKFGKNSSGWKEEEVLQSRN
A digest of the protocol:
as §1

The target in a further test is ETV1 (Homo sapiens, UniProt P50549 1-477). A digest of the protocol:
as §1

Chain of ETV5 (P41161 whole entry): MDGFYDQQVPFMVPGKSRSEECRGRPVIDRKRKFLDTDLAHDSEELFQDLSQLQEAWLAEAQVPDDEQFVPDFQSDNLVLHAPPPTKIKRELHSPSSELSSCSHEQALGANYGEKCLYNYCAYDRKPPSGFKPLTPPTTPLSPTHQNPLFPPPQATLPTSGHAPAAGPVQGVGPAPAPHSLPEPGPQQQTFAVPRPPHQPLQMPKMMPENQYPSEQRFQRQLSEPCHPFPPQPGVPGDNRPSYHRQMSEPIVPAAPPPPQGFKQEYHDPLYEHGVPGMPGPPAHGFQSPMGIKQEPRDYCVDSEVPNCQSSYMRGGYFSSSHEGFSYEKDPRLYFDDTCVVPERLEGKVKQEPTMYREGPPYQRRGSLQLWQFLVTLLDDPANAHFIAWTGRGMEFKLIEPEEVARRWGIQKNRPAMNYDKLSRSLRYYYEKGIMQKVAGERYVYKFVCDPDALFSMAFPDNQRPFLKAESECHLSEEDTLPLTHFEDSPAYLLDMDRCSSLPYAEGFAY
Chain of ETV1 (P50549 whole entry): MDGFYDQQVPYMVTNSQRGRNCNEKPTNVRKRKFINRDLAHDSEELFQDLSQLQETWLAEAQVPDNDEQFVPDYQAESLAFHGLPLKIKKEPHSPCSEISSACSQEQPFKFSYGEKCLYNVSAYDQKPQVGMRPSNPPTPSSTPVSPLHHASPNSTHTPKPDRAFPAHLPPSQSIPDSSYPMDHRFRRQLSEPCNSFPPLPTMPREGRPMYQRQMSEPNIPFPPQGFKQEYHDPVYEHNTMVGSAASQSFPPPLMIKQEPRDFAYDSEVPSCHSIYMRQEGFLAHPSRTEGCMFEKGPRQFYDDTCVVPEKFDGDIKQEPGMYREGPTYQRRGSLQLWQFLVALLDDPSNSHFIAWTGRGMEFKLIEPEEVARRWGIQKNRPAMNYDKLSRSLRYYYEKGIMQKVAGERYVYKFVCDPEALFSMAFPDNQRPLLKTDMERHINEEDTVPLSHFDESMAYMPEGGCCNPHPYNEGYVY
Chain of ELF4 (Q99607 whole entry): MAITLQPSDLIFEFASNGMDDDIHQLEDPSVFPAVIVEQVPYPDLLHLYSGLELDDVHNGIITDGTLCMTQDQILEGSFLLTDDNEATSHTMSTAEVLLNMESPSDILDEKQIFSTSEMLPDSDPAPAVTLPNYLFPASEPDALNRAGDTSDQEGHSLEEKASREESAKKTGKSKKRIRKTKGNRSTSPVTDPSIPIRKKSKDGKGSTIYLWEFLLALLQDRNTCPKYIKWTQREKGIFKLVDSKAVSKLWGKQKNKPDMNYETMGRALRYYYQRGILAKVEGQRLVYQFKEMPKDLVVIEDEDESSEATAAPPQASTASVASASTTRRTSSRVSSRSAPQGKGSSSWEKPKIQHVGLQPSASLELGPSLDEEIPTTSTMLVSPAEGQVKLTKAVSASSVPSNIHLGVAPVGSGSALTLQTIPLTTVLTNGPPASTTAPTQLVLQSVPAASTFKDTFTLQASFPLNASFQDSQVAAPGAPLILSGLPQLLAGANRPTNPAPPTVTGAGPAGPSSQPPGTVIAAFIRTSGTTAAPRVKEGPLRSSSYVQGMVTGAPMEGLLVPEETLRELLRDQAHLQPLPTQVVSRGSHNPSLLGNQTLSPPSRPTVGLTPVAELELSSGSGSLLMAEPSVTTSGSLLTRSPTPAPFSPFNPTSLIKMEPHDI
Chain of ELF1 (P32519 whole entry): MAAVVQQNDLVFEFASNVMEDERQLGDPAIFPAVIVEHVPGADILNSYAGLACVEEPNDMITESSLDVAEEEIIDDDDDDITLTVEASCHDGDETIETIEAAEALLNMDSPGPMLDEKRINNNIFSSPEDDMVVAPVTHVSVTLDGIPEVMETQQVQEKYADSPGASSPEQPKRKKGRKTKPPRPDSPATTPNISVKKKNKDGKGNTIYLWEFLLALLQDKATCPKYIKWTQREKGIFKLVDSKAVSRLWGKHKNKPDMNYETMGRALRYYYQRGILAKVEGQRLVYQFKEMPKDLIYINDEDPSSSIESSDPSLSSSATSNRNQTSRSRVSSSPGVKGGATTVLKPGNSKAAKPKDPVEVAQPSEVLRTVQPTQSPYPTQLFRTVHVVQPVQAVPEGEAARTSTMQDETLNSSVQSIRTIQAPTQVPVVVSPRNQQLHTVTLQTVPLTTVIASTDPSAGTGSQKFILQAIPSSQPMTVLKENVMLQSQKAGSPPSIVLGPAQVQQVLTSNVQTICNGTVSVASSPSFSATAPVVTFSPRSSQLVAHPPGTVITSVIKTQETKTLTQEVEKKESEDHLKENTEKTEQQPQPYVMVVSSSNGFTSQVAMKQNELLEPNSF
Chain of SPIB (Q01892 whole entry): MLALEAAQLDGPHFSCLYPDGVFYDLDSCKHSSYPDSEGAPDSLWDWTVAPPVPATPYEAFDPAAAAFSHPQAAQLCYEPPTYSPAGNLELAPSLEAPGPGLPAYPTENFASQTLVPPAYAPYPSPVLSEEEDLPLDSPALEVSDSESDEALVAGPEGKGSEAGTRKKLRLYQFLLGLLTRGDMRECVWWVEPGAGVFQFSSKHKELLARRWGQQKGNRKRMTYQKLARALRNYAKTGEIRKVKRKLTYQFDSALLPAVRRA

Turning to GTGTTT, the binding signal with FLI1 is 1.15 fold enrichment (6-mer frequency, TF over GST control); with ELK1, 1.19 fold enrichment (6-mer frequency, TF over GST control); with GABPA it was 1.08 fold enrichment (6-mer frequency, TF over GST control); with ERG, 1.07 fold enrichment (6-mer frequency, TF over GST control); with ELF1, 1.16 fold enrichment (6-mer frequency, TF over GST control); with EHF, 1.09 fold enrichment (6-mer frequency, TF over GST control). Moreover, the binding signal with SPI1 was 1.11 fold enrichment (6-mer frequency, TF over GST control); in the test with SPIB, 1.16 fold enrichment (6-mer frequency, TF over GST control); in the test with ELK3, 1.2 fold enrichment (6-mer frequency, TF over GST control); with FEV it was 1.09 fold enrichment (6-mer frequency, TF over GST control); with ETV5, 1.14 fold enrichment (6-mer frequency, TF over GST control); with SPIC, 1.21 fold enrichment (6-mer frequency, TF over GST control). Moreover, the binding signal with ELF4 is 1.18 fold enrichment (6-mer frequency, TF over GST control); with ELK4 it was 1.11 fold enrichment (6-mer frequency, TF over GST control); in the test with ETV2, 1.02 fold enrichment (6-mer frequency, TF over GST control); with ELF3 it was 1.17 fold enrichment (6-mer frequency, TF over GST control); with ETV1, 1.21 fold enrichment (6-mer frequency, TF over GST control).

With ACTGCA, the binding signal was 1.1 fold enrichment (6-mer frequency, TF over GST control) with FLI1; 1.17 fold enrichment (6-mer frequency, TF over GST control) with ELK1; 1.05 fold enrichment (6-mer frequency, TF over GST control) with GABPA; 1.09 fold enrichment (6-mer frequency, TF over GST control) in the test with ERG; 1.19 fold enrichment (6-mer frequency, TF over GST control) with ELF1; 1.12 fold enrichment (6-mer frequency, TF over GST control) in the test with EHF. The binding signal in the test with SPI1 was 1.27 fold enrichment (6-mer frequency, TF over GST control); with SPIB, 1.15 fold enrichment (6-mer frequency, TF over GST control); in the test with ELK3 it was 1.11 fold enrichment (6-mer frequency, TF over GST control); with FEV, 1.18 fold enrichment (6-mer frequency, TF over GST control); with ETV5, 1.2 fold enrichment (6-mer frequency, TF over GST control); with SPIC it was 1.34 fold enrichment (6-mer frequency, TF over GST control). Besides, the binding signal is 1.09 fold enrichment (6-mer frequency, TF over GST control) in the test with ELF4; 1.25 fold enrichment (6-mer frequency, TF over GST control) with ELK4; 1 fold enrichment (6-mer frequency, TF over GST control) with ETV2; 1.08 fold enrichment (6-mer frequency, TF over GST control) with ELF3; 1.01 fold enrichment (6-mer frequency, TF over GST control) with ETV1.
